Screening results: PubChem BioAssay, National Center for Advancing Translational Sciences (NCATS)
The list is not random: actives were taken first. Their share in the collection is about 5.9%.
RORgamma inh: ROR gamma (mouse) transcription inhibition. P51450. Drosophila S2 Gal4-RORgamma UAS-luciferase reporter, 20 h. Potency, µM (doses to about 53.6 µM), for inactives: top-dose activity change, negative = inhibition, actives largely listed as inhibitors. 310,000 compounds, 5.4% hits; also: % is scaled to controls: 0 for no effect and ±100 for the full control effect; nearly all actives have a fitted effect of over 60% in size
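Drosophila Schneider cells stably carrying a metallothionein-driven Gal4 DBD–ROR gamma fusion and a UAS-Photinus luciferase reporter were exposed to compound for 1 hr, then induced with copper sulfate (700 uM final) for 20 hr at ambient temperature before luminescence reading.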
GLP-1R agonist: agonists of human GLP-1 receptor | Potency, µM (top dose mostly 45.6 µM), for inactives: top-dose activation, actives largely listed as activators | 380,000 compounds, 0.007% hits | P43220 | HEK293 GLP-1R CRE-luciferase, luminescence, 4-6 h; cells express a hypersensitive GLP-1R form; also: % of control where 0% means no effect
Target sequence (P43220 whole entry, looked up): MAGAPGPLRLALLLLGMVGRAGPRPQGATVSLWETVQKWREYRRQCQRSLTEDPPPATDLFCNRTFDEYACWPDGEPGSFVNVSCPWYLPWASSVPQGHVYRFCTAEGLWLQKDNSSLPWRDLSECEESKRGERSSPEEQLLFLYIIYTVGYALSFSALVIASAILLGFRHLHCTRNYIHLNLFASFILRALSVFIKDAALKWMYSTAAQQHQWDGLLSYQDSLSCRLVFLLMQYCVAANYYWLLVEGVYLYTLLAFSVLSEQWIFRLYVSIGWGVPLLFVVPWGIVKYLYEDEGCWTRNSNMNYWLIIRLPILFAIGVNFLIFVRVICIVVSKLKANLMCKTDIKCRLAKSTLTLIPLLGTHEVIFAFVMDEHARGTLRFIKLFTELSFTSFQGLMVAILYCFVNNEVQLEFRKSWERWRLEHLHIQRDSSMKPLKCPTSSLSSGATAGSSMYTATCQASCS
Gal4-VP16 FLuc: Gal4-VP16 reporter inhibition counter-screen | Drosophila S2 Gal4-VP16 UAS-luciferase, luminescence, 20 h | Potency, µM (doses to about 53.6 µM), for inactives: at the top dose activity, negative = inhibition, usual class: inhibitors | 310,000 compounds, 3.5% hits;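 also: Gal4-VP16 expression switched on by copper sulfate through the metallothionein promoter; % is scaled to controls: 0 for no effect and ±100 for the full control effect; nearly all actives have a fitted effect of over 50% in size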
GLP1R inv ag: acts as inverse agonist at human GLP-1 receptor; AID 624417; P43220; 410,000 compounds, 1.6% hits; HEK293 GLP-1R CRE-luciferase, luminescence, 24 h; GLP-1R form is constitutively active; Potency, µM (doses to about 38.3 µM), for the others: at the top dose activity change, negative = inhibition, hits mostly inhibitors; also: % is scaled to controls: 0 for no effect and ±100 for the full control effect; nearly all actives have a fitted effect of over 55% in size
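HEK293 cells stably co-expressing constitutively active GLP-1R and a cAMP-responsive luciferase reporter were seeded in DMEM with 10% Nu serum, given compounds after 12 h, and incubated 24 h at 37 deg C. Luminescence was then read.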
HEK293 tox: cytotoxic in the GLP-1 receptor inverse agonist counter-screen; HEK293 cAMP-luciferase reporter cells, luminescence, 24 h; Potency, µM (highest dose often 38.3 µM), for the others: at the highest dose activity change, negative = inhibition, most hits filed as inhibitors; 410,000 compounds, 0.13% hits; AID 624418;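 also: loss of luciferase light is scored as toxicity; % is scaled to controls: 0 for no effect and ±100 for the full control effect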
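To flag toxic compounds, the library was rerun on cells for 24 hr at 37 deg C and 5% CO2. Viability-linked luminescence was captured 12 min after adding luciferase detection reagent.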
An asterisk follows results filed as active; ? = inconclusive; nt = not tested or not shown; [ ] = another dose, or the depositor's remark. Calls follow the shape of the dose curve; as a rule, active = well fitted curve in the direction sought with a large enough effect; inconclusive = small, poorly fitted or top-dose-only effect, or another doubt; inactive = no such curve, though single readings can be large; an effect the other way counts as inactive or inconclusive. Potency is read from the fitted curve at half-maximal effect.

SMILES	RORgamma inh	GLP-1R agonist	Gal4-VP16 FLuc	GLP1R inv ag	HEK293 tox
O=C(Nc1cccc(Cl)c1Cl)c1cc2nc(-c3ccc(Cl)cc3)cc(C(F)(F)F)n2n1	nt	nt	nt	-1%	0%
Cc1ccc(CN(Cc2ccco2)C(=O)c2cccc(C)c2)cc1	nt	nt	nt	11µM*	1%
COc1ccc(N2CCN(C3CCN(S(=O)(=O)c4ccc(F)cc4)CC3)CC2)cc1	-3%	-6%	-2%	-11%	-1%
CCN(CC)c1ccc(NC(=S)NC(=O)Cc2ccccc2)cc1	2.5µM*	17%	2.5µM*	?	-18%
N#Cc1ccc(NC(=S)Nc2ccccc2)cc1	-17%	-1%	-2%	1%	0%
Cc1ccc(OCc2n[nH]c(=S)n2-c2ccc(Cl)cc2)cc1	-38%[1.91 µM]	0%	3.2µM*	-9%	-1%
CC(C)C1C(=O)N(S(C)(=O)=O)[C@H]2CCN(C(=O)/C=C/CN3CCCCC3)[C@@H]12 (stereo not given in full)	20%	nt	4%	nt	nt
O=C(N=Nc1c(O)[nH]c2ccccc12)c1ccc(CN2CCOCC2)cc1	-3%	8%	-8%	93%	-4%
S=C(Nc1ccc2[nH]ccc2c1)NC1CCCCC1	11µM*	12%	-16%	?	-21%
CC[C@H](C)[C@H](NC(=O)[C@H](CCC(=O)O)NC(=O)[C@H](CC(N)=O)NC(=O)[C@@H](N)[C@@H](C)O)C(=O)N[C@H](C(=O)N[C@@H](CCC(=O)O)C(=O)N[C@@H](CCC(=O)O)C(=O)N[C@@H](CCC(N)=O)C(=O)N[C@@H](Cc1ccc(O)cc1)C(=O)N[C@H](C(=O)N1CCC[C@H]1C(=O)N[C@@H](CCC(N)=O)C(=O)N[C@@H](CO)C(=O)N[C@@H](CC(C)C)C(=O)N[C@@H](C)C(=O)N[C@H](C(=O)N[C@@H](CC(C)C)C(=O)N[C@@H](CCC(=O)O)C(=O)N[C@@H](CO)C(=O)N[C@H](C(=O)N[C@@H](Cc1ccccc1)C(=O)N[C@@H](CCC(N)=O)C(=O)N[C@@H](CCC(=O)O)C(=O)N[C@@H](CC(C)C)C(=O)NCC(=O)N[C@@H](CCCCN)C(=O)N[C@@H](CC(C)C)C(=O)N[C@H](C(=O)NCC(=O)N1CCC[C@H]1C(=O)N[C@@H](CC(N)=O)C(=O)N[C@@H](CO)C(=O)N[C@@H](CCC(N)=O)C(=O)O)[C@@H](C)O)C(C)C)[C@@H](C)O)[C@@H](C)O)C(C)C	3%	nt	-4%	nt	nt
O=C(N/N=C/c1ccc(N2CCOCC2)s1)c1ccccc1Br	11µM*	6%	-7%	66%	15%
COc1cccc(Nc2c3c(nc4c(-c5ccccc5)c(C)nn24)CCC3)c1	?	2%	3.2µM*	5µM*	2%
CC(C)(C)C(=O)NC(=S)NNC(=O)C(c1ccccc1)c1ccccc1	2.8µM*	0%	11µM*	?	-9%
C/C(=N\Nc1ccccc1)c1cc2ccccc2oc1=O	-30%	30%	?	-3%	-14%
C=CCN=c1scc(-c2ccc(F)cc2)n1/N=C/c1ccccn1	8.9µM*	?	11µM*	?	-1%
CC1CCN(Cc2c(O)ccc3c(=O)c(-c4nc5ccccc5s4)c(N)oc23)CC1	-25%	4%	1%	?	3%
CC1(C)C(O)=C(c2nc3ccccc3[nH]2)C(=N)N1c1ccccc1	1.8µM*	2%	11µM*	-2%	-2%
CC(=O)c1sc(NC(=O)CCS(=O)(=O)c2ccc(C)cc2)nc1C	nt	-9%	nt	?	10µM*
C=CCNC(=S)N/N=C/c1ccc(-c2ccc(OC)cc2)o1	0.56µM*	7%	1.8µM*	?	?
CC(C)c1ccc(Nc2sc(C(=O)c3ccccc3)c(N)c2S(=O)(=O)c2ccccc2)cc1	nt	nt	nt	-15%	-3%
COc1ccc(OC)c(/C=N/NC(=S)NCCc2ccccc2)c1	40µM*	?	11µM*	?	?
CC(=O)OCC1OC(C#CC2=CCCCC2)C=CC1OC(C)=O (stereo not given)	13%[10 µM]	nt	8%[10 µM]	nt	nt
Cc1cc(Nc2ccccc2F)n2nc(C)nc2n1	-18%	1%	-6%	41%	5%
O=C(N/N=C/c1c(O)n(-c2ccccc2Cl)c(=O)c2ccccc12)C1COc2ccccc2O1 (stereo not given)	4µM*	-16%	2.8µM*	?	4%[1.53 µM]
CC1(C(=O)OCC(=O)NC(=O)c2ccccc2)CC1(Cl)Cl (stereo not given)	nt	3%	nt	1%	-6%
SMILES	RORgamma inh	GLP-1R agonist	Gal4-VP16 FLuc	GLP1R inv ag	HEK293 tox
CC(C)(C)n1cnc2cc(NCc3cccs3)ccc21	11µM*	14%	5%[10 µM]	-5%	-13%
CCCCOC(=O)c1ccc(NC(=O)Cc2coc3ccc(C(C)C)cc23)cc1	nt	nt	nt	7.9µM*	?
CSCC[C@H](NC(=O)[C@H](CC(C)C)NC(=O)CCNC(=O)[C@@H](NC(=O)[C@H](Cc1ccccc1)NC(=O)[C@H](CO)NC(=O)[C@@H](N)CC(=O)O)C(C)C)C(N)=O	-10%	nt	-4%	nt	nt
Cn1c(NCC(O)c2ccccc2)nc2c1c(=O)n(Cc1ccc(Cl)c(Cl)c1)c(=O)n2C (stereo not given)	nt	-40%	nt	3.2µM*	-10%
CC1CC(C)(C)NC(=S)N1CCC(=O)N1c2ccccc2CC1C (stereo not given)	4µM*	0%	18µM*	?	?
C/C(=N\Nc1nc2ccccc2[nH]1)c1ccc(C)o1	14µM*	?	?	?	?
COc1ccc(CCN2C(=O)c3oc4ccc(F)cc4c(=O)c3C2c2ccc(C(C)(C)C)cc2)cc1 (stereo not given)	nt	nt	nt	12%	-6%
